From PubChem BioAssay (Tox21)
“And” between values parts separate entries of the source, which are not always exact repeats. Identical values can stand only once. Records with an inconclusive call do not appear. A call without a number means that no potency is given here. Some structures have more than one record in an assay (separate samples or runs), and their calls can disagree. The source made the active and inactive calls. The call rests on the fitted dose curve; in most records, active means well fitted cell-killing curve with a large enough effect in the repeat runs; inconclusive means weak or mixed curves, or effect the other way; inactive means no such curve, though single readings can be large or run the other way.
Potency means the concentration at half of the fitted maximal effect.

Experiment: qHTS assay to identify small molecule agonists of the vitamin D receptor (VDR) signaling pathway - cell viability counter screen (AID 743224); further: nearly all actives have a fitted effect of over 50% in size
Conditions: VDR-bla HEK293T viability, CellTiter-Glo luminescence, 16 h; series mostly up to 62.6 µM
From the text: U.S. Tox21 Program National Center for Advancing Translational Sciences [NCATS] NIH Chemical Genomics Center [NCGC] U.S. Environmental Protection Agency [EPA] National Institutes of Environmental Health Sciences [NIEHS] National Toxicology Program [NTP] U.S. Food and Drug Administration [FDA] Tox21 Assay Overview: The vitamin D receptor (VDR), a member of nuclear hormone receptor superfamily, plays a critical role in calcium homeostasis and bone metabolism. It is also involved in cell differentiation and growth, and thrombogenicity. […] The cytotoxicity of the Tox21 compound library against the VDR-bla cell line was tested in parallel by measuring the cell viability using CellTiter-Glo assay (Promega, Madison, WI) in the same wells.
Tox21 Assay Protocol Summary: VDR-bla cells were dispensed at 2,000 cells/6 uL/well into black wall/clear-bottom 1536-well plates using a Multidrop Combi (Thermo Fisher Scientific, Waltham, MA) dispenser. After the assay plates were incubated at a 37C and 5% CO2 for 4 h, 23 nL of compounds dissolved in DMSO, positive controls or DMSO only was transferred to the assay plate by a Pintool station (Kalypsys, San Diego, CA). The plates were incubated at 37C and 5% CO2 for 16 h. After 1 uL of LiveBLAzerTM B/G FRET substrate was added using a Bioraptr Flying Reagent Dispenser (FRD) workstation (Beckman Coulter, Indianapolis, IN, USA), the plates were incubated at room temperature for 2 h, and fluorescence intensity was measured by an Envision plate reader (PerkinElmer, Shelton, CT). For cell viability readout that measures cytotoxicity, 3 ul/well of CellTiter-Glo reagent was added into the assay plates using a FRD. After 30 min incubation at room temperature, the luminescence intensity in the plates was measured using a ViewLux (PerkinElmer) plate reader.
For `c1ccc2c(c1)sc1ccccc12`, the Potency was “inactive”. For `CCOC(=O)NC(O)C(Cl)(Cl)Cl` (stereo not given), the Potency was “inactive”. With `CCCCCCCCn1sccc1=O` the Potency was 873 nM (active) and 1.15 µM (active). In the case of `CC(C)(C)N(NC(=O)c1ccc(Cl)cc1)C(=O)c1ccccc1`, the Potency is reported as “inactive”. In the case of `C=C(C)C(=O)OCCCCOC(=O)C(=C)C`, the Potency is reported as “inactive”. For `N#CC1(N=NC2(C#N)CCCCC2)CCCCC1`, the Potency was “inactive”. In the case of `Nc1ccc2c(c1)Cc1ccccc1-2`, the Potency is reported as “inactive”. For `CCCCCBr`, the Potency was “inactive”. In the case of `CCCN(CCC)C(=O)Cc1c(-c2ccc(Cl)cc2)nc2ccc(Cl)cn12`, the Potency is reported as “inactive”. In the case of `OC[P+](CO)(CO)CO`, the Potency is reported as 55.6 µM (active) and inactive. For `O=C(Cc1ccccc1)c1ccccc1`, the Potency was “inactive”. With `CN(C)N` the Potency was “inactive”. For `COc1ccc(C(=O)c2c(C)n(CCN3CCOCC3)c3ccccc23)cc1`, the Potency was “inactive”. With `Clc1ccc(Cl)c(Cl)c1` the Potency was “inactive”. In the case of `CCOP(=S)(OCC)Oc1ccc(S(C)=O)cc1` (stereo not given), the Potency is reported as “inactive”. For `Cc1cnc(C2=NC(C)(C(C)C)C(=O)N2)c(C(=O)O)c1` (stereo not given), the Potency was “inactive”. For `CC(=O)OC(c1ccccc1)C(Cl)(Cl)Cl` (stereo not given), the Potency was “inactive”. For `CC(Cc1ccccc1)NCc1ccccc1Cl` (stereo not given), the Potency was “inactive”. For `C=CCN1C[C@H](C)N([C@H](c2ccc(C(=O)N(CC)CC)cc2)c2cccc(OC)c2)C[C@H]1C`, the Potency was “inactive”. For `CC(C)CCCCCCCOC(=O)c1ccccc1C(=O)OCCCCCCCC(C)C`, the Potency was “inactive”. In the case of `O=C1NC(=O)C(=O)C(=O)N1`, the Potency is reported as “inactive”. With `CC(C)(C#N)C(C)(C)C#N` the Potency was “inactive”. With `C[C@H]1O[C@H](OC2[C@@H](O)[C@@H](O)C(O)[C@H](O)[C@H]2O)[C@@H](N)C[C@@H]1N=C(N)C(=O)O` (stereo not given in full) the Potency was “inactive”. For `CC[N+]1(CCOC(=O)C(O)(c2ccccc2)c2ccccc2)CCCCC1`, the Potency was “inactive”. For `C[N+](C)(C)CCOC(=O)C(O)(c1ccccc1)c1ccccc1`, the Potency was “inactive”. With `NC(=S)c1c(Cl)cccc1Cl` the Potency was “inactive”. For `COC1=CC(=O)O[C@@H](/C=C/c2ccc3c(c2)OCO3)C1`, the Potency was “inactive”. In the case of `OCCSSCCO`, the Potency is reported as “inactive”. For `CCCC[P+](CC)(CCCC)CCCC` (tested in a mixture with another compound), the Potency was “inactive”. In the case of `CCCCCCCCCCCCCCCl`, the Potency is reported as “inactive”. With `O=C(O)c1cc(Cl)ccc1Cl` the Potency was “inactive”. In the case of `CN(C)C(=O)Nc1cccc(OC(=O)NC(C)(C)C)c1`, the Potency is reported as “inactive”. With `C1CS1` the Potency was “inactive”. For `ClCc1ccccc1Cl`, the Potency was “inactive”. For `C=CCc1ccccc1O`, the Potency was “inactive”. With `O=C=NC1CCCCC1` the Potency was “inactive”. With `Cc1ncc(C[n+]2csc(CCO)c2C)c(N)n1` the Potency was “inactive”. In the case of `CC(C)(C)CC(C)(C)c1ccc(O)cc1`, the Potency is reported as 15.5 µM (active) and inactive. In the case of `CCCCC#N`, the Potency is reported as “inactive”. In the case of `[Cl-].[Cl-].[Hg+2]`, the Potency is reported as 773 nM (active) and 1.1 µM (active).
